Measurements reported in the supplement of paper PMC10981050.
“And” between values parts separate entries of the source, which are not always exact repeats. Identical values can stand only once. Counter-ions that a name gives are not always drawn.

Experiments:
Assay in all cases: cell viability relative to vehicle control; higher = less cytotoxic
Conditions in all cases: 10 µM
[1] = test system: K562
Method in brief: (§1)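 Four leukaemia lines, as CRISPR-edited mutant clones and isogenic wild-type clones, were tested against Selleck bioactive, kinase and epigenetic probe libraries after removal of identity-inconsistent compounds. Cells were exposed to a single 10 µM dose for 48 h, and CellTiter-Glo luminescence was then read. Viability was calculated relative to the on-plate vehicle control.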

[2] = test system: MARIMO
Method in brief: as §1

[3] = test system: MOLM14
Method in brief: as §1

[4] = test system: OCI-AML2
Method in brief: as §1

Structure (SMILES) | cell viability ([1]; SRSF2 genotype: SRSF2 P95H/wt) | cell viability ([1]; SRSF2 genotype: SRSF2 wt/wt) [%] | cell viability ([2]; SRSF2 genotype: SRSF2 P95H/wt) [%] | cell viability ([2]; SRSF2 genotype: SRSF2 wt/wt) [%] | cell viability ([3]; SRSF2 genotype: SRSF2 P95H/wt) [%] | cell viability ([3]; SRSF2 genotype: SRSF2 wt/wt) [%] | cell viability ([4]; SRSF2 genotype: P95H/wt) [%] | cell viability ([4]; SRSF2 genotype: wt/wt) [%]
CN(N=O)C(=O)NC1C(O)OC(CO)C(O)C1O (configuration not stated) [Streptozotocin (STZ)] | 103% | 105 | 98.3 | 104 | 97.2 | 103 | 100 | 107
CC[C@H]1OC(=O)[C@H](C)[C@@H](O[C@H]2C[C@@](C)(OC)[C@@H](O)[C@H](C)O2)[C@H](C)[C@@H](O[C@@H]2O[C@H](C)C[C@H](N(C)C)[C@H]2O)[C@](C)(O)C[C@@H](C)CN[C@H](C)[C@@H](O)[C@]1(C)O [Azathramycin] | 104% and 112% | 115 | 107 | 104 | 109 | 108 | 111 | 97.8
Cc1[nH]c2ccccc2c1CCNC(=O)c1cccs1 | 92% and 93.8% | 100 | 90 | 97.2 | 106 | 99.4 | 94.5 | 97.4
O=C(Nc1ccc(OC(F)(F)Cl)cc1)c1cnc(N2CC[C@@H](O)C2)c(-c2cc[nH]n2)c1 [Asciminib (ABL001)] | 12.7% and 19% | 17.1 | 68.4 | 64.5 | 92 | 87.7 | 41.2 | 55
COc1cccc(-c2c(C)n(Cc3c(F)cccc3C(F)(F)F)c(=O)n(C[C@H](NCCCC(=O)O)c3ccccc3)c2=O)c1F [Elagolix Sodium] | 97% and 93% | 96.3 | 104 | 115 | 99 | 101 | 110 | 104
O=C1Cc2cc(CCN3CCN(c4nsc5ccccc45)CC3)c(Cl)cc2N1 [Ziprasidone hydrochloride] | 87% and 98.6% | 97 | 88.7 | 95.2 | 37.8 | 81.3 | 91.9 | 88.1
Cc1cc(C)n(C)n1 [1,3,5-Trimethylpyrazole] | 110% and 105% | 115 | 113 | 109 | 97.9 | 110 | 104 | 104
COc1cc2c(cc1OC)[C@@H]1Cc3ccc(OC)c(OC)c3CN1CC2 [Rotundine] | 87.8% and 98.4% | 101 | 98.2 | 91.1 | 94 | 95.2 | 95.1 | 90.4
Clc1cccc(CN=C2Nc3ccccc3NC23CCNCC3)c1 [Liproxstatin-1] | 68.8% and 75.6% | 70 | 73 | 70.1 | 68.9 | 80.1 | 93.5 | 71.5
Cc1cccc(N(C)C(=S)Oc2ccc3ccccc3c2)c1 [Tolnaftate] | 99.7% and 106% | 91.9 | 89.3 | 109 | 96.9 | 101 | 106 | 109
Cc1ccc(S(=O)(=O)Nc2cc(-c3ccc(C#N)s3)ccc2C)cc1 | 12.9% and 36.3% | 33.5 | 7.34 | 8.88 | 1.58 | 1.53 | 2.78 | 5.12
O=C(Nc1nccs1)C(c1cc(F)ccc1O)N1Cc2ccccc2C1=O (configuration not stated) | 103% and 94.9% | 96.6 | 94.6 | 105 | 98 | 97.6 | 93.9 | 100
CN1CCN(Cc2ccc(NC(=O)Nc3ccc(Oc4cc(NC(=O)C5CC5)ncn4)cc3)cc2C(F)(F)F)CC1 | 21.2% and 19% | 20.5 | 1.8 | 1.13 | 0.31 | 0.31 | 0.36 | 1.73
C/C(O)=C(\C#N)C(=O)Nc1ccc(C(F)(F)F)cc1 [Teriflunomide] | 93.8% and 104% | 91.6 | 94.3 | 98.5 | 88.2 | 93.9 | 79.9 | 87.1
CS(=O)(=O)Nc1cc2occ(NC=O)c(=O)c2cc1Oc1ccccc1 [Iguratimod] | 107% and 95.3% | 110 | 107 | 107 | 99.1 | 108 | 117 | 123
O=C(/C=C/c1ccc(O)c(O)c1)c1ccc(O)cc1O [Butein] | 62% and 61% | 76.8 | 52.6 | 64.7 | 52.4 | 47.8 | 84.1 | 77.8
CCOC(=O)CC(=O)N1CCSC1COc1ccccc1OC (configuration not stated) [Moguisteine] | 99.2% and 102% | 97.3 | 98.3 | 108 | 100 | 105 | 105 | 92
CCCCCCCCC[C@H](O)CC(=O)CCc1ccc(O)c(OC)c1 [10-Gingerol] | 92.4% and 91.5% | 98.5 | 91.1 | 92.4 | 90 | 94 | 82.5 | 82.4
O=C(Oc1cc(S(=O)(=O)c2ccccc2)ccc1[N+](=O)[O-])c1ccc(Cl)cc1 | 104% and 109% | 106 | 106 | 103 | 104 | 107 | 114 | 115
CCOC(=O)C1=C(N)Oc2ccc(Cl)cc2C1C(C#N)C(=O)OCC (configuration not stated) | 85.4% and 84.9% | 65.4 | 56.6 | 55.8 | 64.2 | 93.2 | 63.7 | 64.2

Structure (SMILES) | cell viability ([1]; SRSF2 genotype: SRSF2 P95H/wt) | cell viability ([1]; SRSF2 genotype: SRSF2 wt/wt) [%] | cell viability ([2]; SRSF2 genotype: SRSF2 P95H/wt) [%] | cell viability ([2]; SRSF2 genotype: SRSF2 wt/wt) [%] | cell viability ([3]; SRSF2 genotype: SRSF2 P95H/wt) [%] | cell viability ([3]; SRSF2 genotype: SRSF2 wt/wt) [%] | cell viability ([4]; SRSF2 genotype: P95H/wt) [%] | cell viability ([4]; SRSF2 genotype: wt/wt) [%]
C[C@@H](N)c1ccc(C(=O)Nc2ccnc3[nH]ccc23)cc1 | 90.4% and 107% | 105 | 65.8 | 78 | 31.2 | 41.1 | 19.1 | 32.1
CCOc1ccc2ccccc2c1C(=O)N[C@@H]1C(=O)N2[C@@H]1SC(C)(C)[C@@H]2C(=O)O [Nafcillin Sodium] | 106% | 101 | 104 | 115 | 101 | 108 | 98 | 107
Oc1cc(O)c(Cl)cn1 [Gimeracil] | 105% and 98.5% | 92.4 | 101 | 109 | 102 | 107 | 101 | 111
C[C@H](CCC(=O)O)[C@H]1CC[C@H]2[C@@H]3C[C@H](O)[C@@H]4C[C@H](O)CC[C@]4(C)[C@H]3CC[C@]12C [Hyodeoxycholic acid (HDCA)] | 92.5% and 93.9% | 88.6 | 87.5 | 94.3 | 93.5 | 97.5 | 93.1 | 97.4
CCCCCCCCCCCCCCCCCCCC(=O)O [Arachidic acid] | 95.7% and 93.1% | 98.9 | 96 | 96.3 | 96.1 | 103 | 103 | 109
COc1ccc(S(=O)(=O)N(CCO)c2ccccc2CN(C)C/C=C/c2ccc(Cl)cc2)cc1 [KN-93 Phosphate] | 38.5% and 44% | 51.6 | 33.5 | 27.9 | 45.5 | 41.8 | 35.6 | 33.4
CCCCN(Cc1ccc(C(=O)NO)cc1)C(=O)Nc1ccccc1 [Nexturastat A] | 23.9% and 35.1% | 45.5 | 6.74 | 21 | 7.82 | 2.04 | 3.08 | 7.67
CCS(=O)(=O)Nc1ccc(Oc2ccc(F)cc2F)c(-c2cn(C)c(=O)c3[nH]ccc23)c1 [ABBV-075 (Mivebresib)] | 20.9% and 13.8% | 33.2 | 7.17 | 9.37 | 1.9 | 1.8 | 7.64 | 13.5
CC1(C)C[C@@H]1C(=O)N/C(=C\CCCCSC[C@H](N)C(=O)O)C(=O)O [Cilastatin] | 104% and 93.4% | 105 | 97 | 100 | 104 | 103 | 102 | 110
CCC[S+]([O-])c1ccc2[nH]c(NC(=O)OC)nc2c1 (configuration not stated) [Albendazole Oxide (Ricobendazole)] | 88.8% and 83.5% | 80.6 | 85.7 | 88 | 88.2 | 95.4 | 87.8 | 95.5
CCN1CCCC1CNC(=O)c1cc(S(=O)(=O)CC)c(N)cc1OC (configuration not stated) [Amisulpride] | 104% and 101% | 105 | 102 | 107 | 109 | 108 | 109 | 110
NCCc1c[nH]cn1 [Histamine 2HCl] | 99% and 106% | 105 | 96.7 | 96.1 | 69 | 82.3 | 110 | 88.3
C[C@@H]1O[C@@H](OC[C@H]2O[C@@H](Oc3c(-c4ccc(O)c(O)c4)oc4cc(O)cc(O)c4c3=O)[C@H](O)[C@@H](O)[C@@H]2O)[C@H](O)[C@H](O)[C@H]1O [Rutin (Rutoside)] | 106% and 105% | 109 | 108 | 106 | 105 | 103 | 105 | 115
Cc1nc(-c2ccc(OCC(C)C)c(C#N)c2)sc1C(=O)O [Febuxostat (Uloric)] | 93.4% and 98.2% | 100 | 102 | 111 | 107 | 105 | 119 | 123
NCc1c[nH]c(=S)n1[C@@H]1CCc2c(F)cc(F)cc2C1 [(R)-Nepicastat HCl] | 101% and 97% | 102 | 94.9 | 110 | 97.2 | 101 | 104 | 103
COc1cc(Nc2ncc(F)c(Nc3ccc4c(n3)N(COP(=O)(O)O)C(=O)C(C)(C)O4)n2)cc(OC)c1OC [R788 (Fostamatinib)] | 65.8% and 65.1% | 59.4 | 63.8 | 57 | 3.63 | 6.37 | 11.3 | 21.2
C[C@@H]1CC[C@@]2(OC1)O[C@H]1C[C@H]3[C@@H]4CC=C5C[C@@H](O[C@@H]6O[C@H](CO)[C@@H](O)[C@H](O[C@@H]7O[C@H](CO)[C@@H](O)[C@H](O)[C@H]7O)[C@H]6O[C@@H]6O[C@@H](C)[C@H](O)[C@@H](O)[C@H]6O)CC[C@]5(C)[C@H]4CC[C@]3(C)[C@H]1[C@@H]2C [Gracillin] | 31.2% and 29.4% | 1.47 | 70.2 | 11.4 | 12 | 0.55 | 5.61 | 4.21
CCC(C)SSc1ncc[nH]1 (configuration not stated) | 14.2% and 15.1% | 11.6 | 6.03 | 4.97 | 1.56 | 3.76 | 4.83 | 3.63
CN(C)CCSSCCNC(=O)C1CCN(C(=O)CSc2ccc(Cl)cc2)CC1 | 82% and 85.7% | 81.6 | 68 | 86.9 | 91.8 | 95.1 | 89.8 | 79.5
